Laboratory results published in PubChem BioAssay AID463173 (ICCB-Longwood Screening Facility, Harvard Medical School, 2010).
Screen size: about 52,000 compounds; about 4,300 (8.3%) were called active. This is one part of a sample in which actives are shown more often than they occur. A number with no mark means an inactive call. Cut-off read from the data, not from the text of the source: active = survival mostly below about 52% (no sharp cut-off); inactive = mostly above about 56%.

system: DeltatarO mutant; assay: growth inhibition of S. aureus wild type versus tarO mutant, primary screen, teichoic acid synthesis inhibitors, RN4220, OD600 (AID 463173); conditions: OD600, 18 h, active compounds read low, screened at 18.75 µg/mL (by protocol)

Compared with `CCC(C)NC(=O)c1c(C)oc2ncn(CC(C)C)c(=O)c12` (centres undefined), `CCn1cc(C(=O)NCc2ccc(F)cc2)c(=O)c2cc(S(=O)(=O)N(C)C)ccc21` is higher in survival: 79% for the first, 81% for the second.

Compared with `COC(=O)c1c(-c2ccc(Cl)cc2)noc1N1CCN(c2cccc(C)c2C)CC1`, `Cc1nnc2c3ccccc3nc(N3CCN(c4cccc(Cl)c4)CC3)n12` is higher in survival: 79% for the first, 92% for the second.

Compared with `CN1C(=O)CSC1=Nc1cccc(C(=O)O)c1`, `Cc1nn2c(=O)cc(COC(=O)c3ccc(NC(=O)c4cccc(Br)c4)cc3)nc2s1` is higher in survival: 89% for the first, 97% for the second.

Going from `COC(=O)c1csc(N)n1` to `CCOCCc1nn2c(=O)cc(COC(=O)c3ccc(NC(=O)C4CCCCC4)cc3)nc2s1`, the survival falls from 95% to 70%.

First: CCOc1ccc2c(c1)c(=O)c(S(=O)(=O)c1ccc(F)cc1)cn2CC(=O)Nc1ccccc1C
Second: Cc1ccc(-c2noc(-c3ccccc3NC(=O)C3CC(=O)N(c4cccc(C)c4)C3)n2)cc1 (centres undefined)
The survival of the first is higher: 96% for the first, 66% for the second.

Going from `CC1=Nc2cc(C(=O)N3CCC(C)CC3)ccc2Sc2ccc(Cl)cc21` to `CCCC1=Nc2cc(C(=O)N3CCC(C)CC3)ccc2Sc2ccc(C)cc21`, the survival rises from 90% to 97%.

Compared with `CC1=Nc2cc(C(=O)N3CCCCC3)ccc2Sc2ccc(C)cc21`, `CCCC1=Nc2cc(C(=O)N3CCC(C(=O)OCC)CC3)ccc2Sc2ccccc21` is higher in survival: 48% for the first, 79% for the second.

Going from `O=C(CNCc1ccccc1F)Nc1ccc(N2CCCC2)cc1` to `Cc1ccc(-c2noc(-c3ccccc3NC(=O)C3CC(=O)N(c4ccc(C)cc4)C3)n2)cc1` (centres undefined), the survival falls from 102% to 48%.

Compared with `COc1ccc(CNC(=O)CCc2c(C)nc3cc(-c4ccc(OC)cc4OC)nn3c2C)cc1`, `COc1cc(C(=O)Nc2ccccc2-c2nc(-c3ccc(C)cc3)no2)cc(OC)c1OC` is lower in survival: 121% for the first, 53% for the second.

Compared with `COc1cc(C(=O)Nc2ccccc2-c2nc(-c3ccccc3)no2)cc(OC)c1OC`, `Cc1ccc(-c2noc(-c3ccccc3NC(=O)c3ccccc3)n2)cc1` is higher in survival: 66% for the first, 69% for the second.

Compared with `COc1cccc(-c2noc(-c3cc(C(C)C)[nH]n3)n2)c1OC`, `COc1cccc(-c2noc(-c3cc4ccccc4oc3=O)n2)c1OC` is higher in survival: 73% for the first, 102% for the second.

With `COc1ccc(C(=O)Nc2ccccc2-c2nc(-c3ccc(OC)cc3)no2)cc1` the survival was 48%.

With `CCC1=Nc2cc(C(=O)N3CCC(C)CC3)ccc2Sc2ccc(C)cc21` the survival was -4% (active).
With `CCOC(=O)C1CCN(C(=O)c2ccc3c(c2)N=C(CC)c2cc(C)ccc2S3)CC1` the survival was 36% (active).
With `COc1ccc(N2CC(C(=O)Nc3ccccc3-c3nc(-c4ccc(C)cc4)no3)CC2=O)cc1` (centres undefined) the survival was 54% (active).
For `COc1cccc(C(=O)Nc2ccccc2-c2nc(-c3ccc(C)cc3)no2)c1`, the survival was 48% (active).
`COc1ccc(-c2noc(-c3ccccc3NC(=O)c3cc(OC)c(OC)c(OC)c3)n2)cc1` was tested, and the survival was 34% (active).
In the case of `COc1ccc(-c2noc(-c3cccc(OC)c3OC)n2)cc1`, the survival is reported as 8% (active).
